Source: PubChem BioAssay (NCATS)
Inconclusive results are not listed. Calls of active or inactive are those of the source. The call rests on the fitted dose curve; in most records, active means well fitted curve in the direction sought with a large enough effect; inconclusive means small, poorly fitted or top-dose-only effect, or another doubt; inactive means no such curve, though single readings can be large; an effect the other way counts as inactive or inconclusive.

Experiment: Quantitative High-Throughput drug screen in 47 multiple myeloma cell lines against the NCATS MIPE library collection: JIM3_ECACC cell viability assay (AID 1918963; further: nearly all actives have a fitted effect of over 35% in size;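 on viability, percent of control: 100% = DMSO-only wells and 0% = media-only wells without cells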)
Settings: JIM3 myeloma viability, CellTiter-Glo ATP, 48 h; series mostly up to 45.8 µM; viability, percent of control: at the top concentration
Method in brief: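 Steps: seed 500 cells per well; pin-transfer MIPE 4.0 library; incubate 48 h at 37C, 5% CO2, humidified; add CellTiter-Glo, 5 min room temperature; read luminescence.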
Potency means the concentration at half of the fitted maximal effect.

Row | Compound | Potency | viability, percent of control
1 | C[C@@]12O[C@@H](C[C@]1(O)CO)n1c3ccccc3c3c4c(c5c6ccccc6n2c5c31)CNC4=O | 0.526 µM (active) | 
2 | Cn1c(CNc2ccc(C(=N)N)cc2)nc2cc(C(=O)N(CCC(=O)O)c3ccccn3)ccc21 |  | 124% [at 23.2 µM] (inactive)
3 | CN1CC[C@@H](c2c(O)cc(O)c3c(=O)cc(-c4ccccc4Cl)oc23)[C@@H](O)C1 | 0.0833 µM (active) | 
4 | Nc1nccc(Oc2ccc(NC(=O)c3c[nH]cc(-c4ccc(F)cc4)c3=O)cc2F)c1Cl | 26.4 µM (active) | 
5 | CNC(=O)c1c(F)cccc1Nc1nc(Nc2cc3c(cc2OC)CCN3C(=O)CN(C)C)nc2[nH]ccc12 | 0.105 µM (active) | 
6 | Cc1nc(Nc2n[nH]c3c2CN(C(=O)N[C@H](CN(C)C)c2ccccc2)C3(C)C)c2sccc2n1 | 0.0469 µM (active) | 
7 | Cc1cn2c(-c3cn[nH]c3)cnc2c(Nc2ccc(C(=O)N3CCNCC3)cc2F)n1 | 23.5 µM (active) | 
8 | COc1cc(=C2C=c3ccccc3=N2)[nH]c1=Cc1[nH]c(C)cc1C | 2.35 µM (active) | 
9 | CC[C@H]1CN2CCc3cc(OC)c(OC)cc3[C@H]2C[C@@H]1C[C@@H]1NCCc2cc(OC)c(OC)cc21 | 0.264 µM (active) | 
10 | OCc1ccc(-c2ccc(-c3ccc(CO)s3)o2)s1 | 16.6 µM (active) | 
11 | Cn1cc(-c2[nH]c3cc(NC(=O)[C@H](N)C4CCCCC4)cc4c3c2C=NNC4=O)cn1 | 5.26 µM (active) | 
12 | Nc1nc(Nc2ccc(S(N)(=O)=O)cc2)nn1C(=O)c1c(F)cccc1F | 7.43 µM (active) | 
13 | COc1cccc2nc(-c3cccs3)nc(NN3C(=O)C=C(C)C3=O)c12 | 0.148 µM (active) | 
14 | O=C(NCCCNc1nc(Nc2cccc(NC(=O)N3CCCC3)c2)ncc1I)c1cccs1 | 5.26 µM (active) | 
15 | CC(C)(C)OC(=O)Nc1ccc(-c2cc(C(=O)NCCCCCCC(=O)NO)no2)cc1 | 3.72 µM (active) | 
16 | C=CCn1c(=O)c2cnc(Nc3ccc(N4CCN(C)CC4)cc3)nc2n1-c1cccc(C(C)(C)O)n1 | 0.59 µM (active) | 
17 | CNC(=O)c1cc(Oc2ccc(NC(=O)Nc3cc(C(C)(C)C)nn3-c3ccc4ncccc4c3)c(F)c2)ccn1 | 3.32 µM (active) | 
18 | O=C(O)C1(Cc2cccc(Nc3nccs3)n2)CCC(Oc2cccc(Cl)c2F)CC1 (stereo not drawn) | 0.935 µM (active) | 

Row | Compound | Potency | viability, percent of control
19 | COc1cc(C(=O)NS(=O)(=O)c2ccccc2C)ccc1Cc1cn(C)c2ccc(NC(=O)OC3CCCC3)cc12 | 16.6 µM (active) | 
20 | O=C(Nc1cn[nH]c1-c1nc2ccc(CN3CCOCC3)cc2[nH]1)NC1CC1 | 1.18 µM (active) | 
21 | CCOc1ccccc1OCCNC(C)Cc1ccc(OC)c(S(N)(=O)=O)c1 (stereo not drawn) |  | 107% (inactive)
22 | COC(=O)Nc1ccc(-c2nc(N3CCOCC3)c3cnn(C4CCN(Cc5cccnc5)CC4)c3n2)cc1 | 1.18 µM (active) | 
23 | Cc1[nH]c2ccccc2c1CCNCc1ccc(C=CC(=O)NO)cc1 | 0.235 µM (active) | 
24 | C[C@@H]1COC(Nc2ccc3ncnc(Nc4ccc(OCc5nccs5)c(Cl)c4)c3c2)=N1 | 2.35 µM (active) | 
25 | COC(=O)[C@]12CCC(C)(C)C[C@@H]1[C@@H]1C(=O)C=C3[C@@]4(C)C=C(C#N)C(=O)C(C)(C)[C@@H]4CC[C@@]3(C)[C@]1(C)CC2 | 0.166 µM (active) | 
26 | CCCCCCCCCC(=O)N[C@@H](Cc1c[nH]c2ccccc12)C(=O)N[C@H](CC(N)=O)C(=O)N[C@@H](CC(=O)O)C(=O)N[C@@H]1C(=O)NCC(=O)N[C@@H](CCCN)C(=O)N[C@@H](CC(=O)O)C(=O)N[C@H](C)C(=O)N[C@@H](CC(=O)O)C(=O)NCC(=O)N[C@H](CO)C(=O)N[C@@H]([C@@H](C)CC(=O)O)C(=O)N[C@@H](CC(=O)c2ccccc2N)C(=O)O[C@@H]1C |  | 92.3% (inactive)
27 | Cc1cc(CN2CCN(c3c(Br)cnc4nc(-c5ccc(N6CCN(C)CC6)cc5)[nH]c34)CC2)no1 | 7.43 µM (active) | 
28 | NC1(Cc2ccc(Cl)cc2)CCN(c2ncnc3[nH]ccc23)CC1 | 2.96 µM (active) | 
29 | CCCCN1CCC(CNC(=O)c2c3n(c4ccccc24)CCCO3)CC1 | 18.7 µM (active) | 
30 | Cc1c(CN2CCN(S(C)(=O)=O)CC2)sc2c(N3CCOCC3)nc(-c3cnc(N)nc3)nc12 | 0.0662 µM (active) | 
31 | CN1CCN(c2ccc3nc(-c4c(N)c5c(F)cccc5[nH]c4=O)[nH]c3c2)CC1 | 13.2 µM (active) | 
32 | COc1cc2c(Oc3ccc4[nH]c(C)cc4c3F)ncnc2cc1OCCCN1CCCC1 | 9.35 µM (active) | 
33 | O=c1[nH]nc(Sc2ncc([N+](=O)[O-])s2)n1-c1ccc2c(c1)OCCO2 | 2.64 µM (active) | 
34 | CC=C1NC(=O)[C@H]2CSSCCC=C[C@H](CC(=O)N[C@H](C(C)C)C(=O)N2)OC(=O)[C@H](C(C)C)NC1=O | 0.0469 µM (active) | 
35 | CCC[C@H](NC(=O)C(C#N)=Cc1cccc(Br)n1)c1ccccc1 | 1.48 µM (active) | 

Experiment: Quantitative High-Throughput drug screen in 47 multiple myeloma cell lines against the NCATS MIPE library collection: JIM1_ECACC cell viability assay (AID 1918964)
Settings: JIM1 myeloma viability, CellTiter-Glo ATP luminescence, 48 h; series mostly up to 45.8 µM; viability (% of DMSO): at the top concentration
Method in brief: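 Approved and investigational drugs from MIPE 4.0 were added by pin tool to 500 cells per well. After 48 hours at 37C, ATP-based CellTiter-Glo luminescence indicated remaining viability.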

Row | Compound | viability (% of DMSO) | Potency
36 | Cn1c(CNc2ccc(C(=N)N)cc2)nc2cc(C(=O)N(CCC(=O)O)c3ccccn3)ccc21 | 116% [at 23.2 µM] (inactive) | 
37 | Cc1cn2c(-c3cn[nH]c3)cnc2c(Nc2ccc(C(=O)N3CCNCC3)cc2F)n1 |  | 2.09 µM (active)
38 | COc1cccc2nc(-c3cccs3)nc(NN3C(=O)C=C(C)C3=O)c12 |  | 0.105 µM (active)
39 | COc1cc(C(=O)NS(=O)(=O)c2ccccc2C)ccc1Cc1cn(C)c2ccc(NC(=O)OC3CCCC3)cc12 | 68.7% (inactive) | 
40 | CCOc1ccccc1OCCNC(C)Cc1ccc(OC)c(S(N)(=O)=O)c1 (stereo not drawn) | 105% (inactive) | 
41 | C[C@@H]1COC(Nc2ccc3ncnc(Nc4ccc(OCc5nccs5)c(Cl)c4)c3c2)=N1 |  | 13.2 µM (active)
42 | CCCCCCCCCC(=O)N[C@@H](Cc1c[nH]c2ccccc12)C(=O)N[C@H](CC(N)=O)C(=O)N[C@@H](CC(=O)O)C(=O)N[C@@H]1C(=O)NCC(=O)N[C@@H](CCCN)C(=O)N[C@@H](CC(=O)O)C(=O)N[C@H](C)C(=O)N[C@@H](CC(=O)O)C(=O)NCC(=O)N[C@H](CO)C(=O)N[C@@H]([C@@H](C)CC(=O)O)C(=O)N[C@@H](CC(=O)c2ccccc2N)C(=O)O[C@@H]1C | 112% (inactive) | 
43 | NC1(Cc2ccc(Cl)cc2)CCN(c2ncnc3[nH]ccc23)CC1 |  | 2.96 µM (active)
